From PubChem
Shown are actives, neighbours in structure and some others; about 19% of the full set was active somewhere.
DT40 TDP1 CPT: qHTS for Inhibitors of human tyrosyl-DNA phosphodiesterase 1 (TDP1): qHTS in cells in presence of CPT; Potency, µM (highest dose often 46.2 µM), for the others: at the highest dose activity change, negative = growth inhibition, actives largely listed as inhibitors; hit rate 12% among 420,000; chicken DT40 Tdp1-/-;hTDP1 cells + 20 nM CPT, ATP luminescence, 48 h; AID 686979, 2013; note: potency is the fitted concentration of half-maximal effect; nearly all actives have a fitted effect of over 55% in size
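Chicken DT40 Tdp1-/- cells stably complemented with human TDP1 were seeded at 400 cells/well in medium containing 20 nM camptothecin, exposed to pin-transferred compounds, and grown at 37 °C for at least 48 hr. Viability was read as ATP luminescence.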
DT40 TDP1 no CPT: qHTS for Inhibitors of human tyrosyl-DNA phosphodiesterase 1 (TDP1): qHTS in cells in absence of CPT; DT40 Tdp1-/- hTDP1 cells, no CPT, ATP luminescence, 48 h; Potency, µM (top dose mostly 46.2 µM), inactives show at the highest dose activity change, negative = growth inhibition, actives largely listed as inhibitors; hit rate 15% among 420,000; note: potency is the fitted concentration of half-maximal effect; nearly all actives have a fitted effect of over 55% in size
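Readout: luminescence from CellTiter-Glo after 30 min in the dark at RT. Cells: DT40 Tdp1-/- with stable hTDP1, 400/well. Exposure: compounds alone, ≥48 hr, 37 °C.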
HT1080NT lethal: qHTS for induction of synthetic lethality in tumor cells producing 2HG: qHTS for the HT-1080-NT fibrosarcoma cell line; HT-1080-NT fibrosarcoma viability, CellTiter-Glo ATP luminescence, 48 h; Potency, µM (series often up to 46.1 µM), inactives show at the highest dose activity, negative = less viability, actives largely listed as cytotoxic; hit rate 1.6% among 360,000;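 note: NT is the 2HG producing partner of a matched IDH1 knockdown line; potency is the fitted concentration of half-maximal effect; 0% = DMSO-treated cells and -100% = media-only wells without cells; nearly all actives have a fitted effect of over 55% in size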
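Luminescent CellTiter-Glo readout after 48 hours of compound exposure at 37 degrees C defined viability of HT-1080-NT cells. Activity was normalized to DMSO wells and cell-free media wells; concentration-response curves were fitted and assigned curve classes.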
HT1080 IDH1KD tx: qHTS for induction of synthetic lethality in tumor cells producing 2HG: qHTS for the HT-1080-IDH1KD cell line; HT-1080 IDH1 knockdown viability, ATP luminescence, 48 h; Potency, µM (titrated, usually from 46.1 µM), for the others: at the top dose activity, negative = toxicity, hits mostly cytotoxic; hit rate 2% among 360,000;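 note: potency is the fitted concentration of half-maximal effect; 0% = DMSO wells and -100% = cell-free medium wells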
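% activity derives from luminescence (CellTiter-Glo), normalised to DMSO and no-cell wells. HT-1080-IDH1KD cells, 750/well, had 48 h compound exposure at 37 °C.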
ELG1 DNA repair: qHTS screen for small molecules that inhibit ELG1-dependent DNA repair in human embryonic kidney (HEK293T) cells expressing luciferase-tagged ELG1; HEK293T ELG1-luciferase reporter, luminescence, 16 h; DNA damage induced by 5-fluorouridine; Potency, µM (top dose mostly 46.1 µM), for the others: at the highest dose activity change, negative = inhibition, usual class: inhibitors; hit rate 2.3% among 330,000; AID 504467, 2011; note: potency is the fitted concentration of half-maximal effect; nearly all actives have a fitted effect of over 55% in size
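DMSO vehicle served as the neutral condition. Each well held 2,000 cells given 5-fluorouridine plus compound; after 16 hr at 37 °C/5% CO2, ONE-Glo was added and luciferase measured 30 min later.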
IL1B secr inh: qHTS for Inhibitors of Inflammasome Signaling: IL-1-beta AlphaLISA Primary Screen; THP-1 LPS/ATP IL-1B secretion, AlphaLISA, 16 h; stronger effect = lower value; activity change, % at 57.5 µM; hit rate 4.7% among 360,000; in the data active = activity change below about -50%; inconclusive = mostly about -30% to -49%
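Secreted IL-1B measured by AlphaLISA bead assay after 16 h compound exposure of THP-1 cells; compounds (final up to 57.5 uM) added 1 h before LPS (250 ng/mL) and ATP (1.25 mM) stimulation; lower signal means less secretion.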
An asterisk follows results filed as active; ? = inconclusive; nt = no result given; ! = not active in a repeat; [ ] = remark or other dose. Unless noted, calls come from the whole dose curve; as a rule, active = well fitted curve in the direction sought with a large enough effect; inconclusive = small, poorly fitted or top-dose-only effect, or another doubt; inactive = no such curve, though single readings can be large; an effect the other way counts as inactive or inconclusive. Unless noted, % is set by controls: 0 for no effect and ±100 for the full control effect.

SMILES | DT40 TDP1 CPT | DT40 TDP1 no CPT | HT1080NT lethal | HT1080 IDH1KD tx | ELG1 DNA repair | IL1B secr inh
CCCCCCCCCCCCC/C=C\[C@@H](O)[C@@H](N)CO | -35% | ? | nt | nt | nt | nt
O=C(COc1ccccc1F)OCc1cc(=O)n2nc(C3CC3)sc2n1 | -17% | -1% | nt | nt | nt | nt
CCN1CCN(c2ccc(NC(=O)CCc3c(C)nc4c(-c5ccc(F)cc5)c(C)nn4c3C)cc2)CC1 | 10µM* | 5.8µM* | -6% | -27% | ? | ?
O=S(=O)(c1ccccc1F)N1CCc2ccccc2C1 | 0% | -20% | -2% | 6% | -8% | 31
N#Cc1cccc(C#N)c1Oc1ccc(N)cc1 | -3% | ? | 11% | 12% | 9% | -12
Cc1ccccc1-c1cc2nc(NCCc3ccncc3)n(C)c(=O)c2s1 | 16µM* | 15µM* | ? | ? | nt | -29
O=C(CN1C(=O)NC2(CCCC2)C1=O)OCCOc1ccc(Cl)cc1 | ? | ? | 11% | 12% | ? | -11
S=C(NCCc1ccc(Cl)cc1)NC1CCCCC1 | ? | ? | -24% | ? | ? | -94*
N#C/C(=C/c1ccc(N2CCCCC2)o1)c1cccc(F)c1 | 10µM* | 15µM* | ? | 4µM* | ? | -28
CCCc1nnc(SCC(=O)N2CCCCC2C)n1CCOC (stereo unspecified) | -14% | ? | 16% | -7% | 9% | -13
CCC(C)Cn1cnc2c(SCc3ccccn3)nc(N)nc21 (stereo unspecified) | -14% | ? | -14% | -11% | nt | -9
COc1cc(NC(=S)NC(=O)c2c(OC)cccc2OC)ccc1NC(=O)c1cccs1 | 10µM* | 9.2µM* | -5% | -2% | ? | 17
CCc1cc2c(cc3c(=O)n(CC(=O)NCCc4ccc(OC)cc4OC)nc(CC)n32)s1 | 2% | -27% | nt | nt | nt | nt
COC(=O)c1ccccc1NC(=S)NC(=O)c1cccc2ccccc12 | 16µM* | ? | -3% | -6% | 17% | 11
COc1cc(CCN2C(=O)c3cccc4cccc(c34)C2=O)c(S(=O)(=O)N2CCC(C)CC2)cc1OC | 26µM* | 2.6µM* | 15% | -2% | 21µM* | -4
Oc1ccc(Nc2ncnc3scc(-c4ccccc4)c23)cc1 | ? | 8.2µM* | -9% | -12% | ? | -10
COc1ccc(/C=C/C(=O)NCc2cn(C)nc2C)cc1COc1ccc(Br)cc1 | -8% | -30% | -28% | ? | ? | ?
Cc1cccc(Oc2ncc(-c3ccc(Cl)cc3)cn2)c1C | ? | 21µM* | -15% | -21% | -21% | -25
N[C@H](C(=O)O)c1ccc(C(=O)O)cc1 | -3% | -23% | nt | nt | nt | nt
COc1cc(Cl)c(CN2CCOc3ccc(CN4CCCCC4CO)cc3C2)cc1OC (stereo unspecified) | 1%[9.04 µM] | ? | nt | nt | nt | nt
O=[N+]([O-])c1ccc(Cl)c(NC2=NCCCCC2)c1 | 7% | 1% | 13% | 10% | 13% | 16
COc1ccc(Cl)cc1NC(=O)C1CSC(c2ccncc2)=N1 (stereo unspecified) | 21µM* | ? | -9% | -6% | -8% | -3
O=C(N/N=C/c1c[nH]c2ccccc12)c1ccccc1 | 3% | -1% | 15% | 11% | ? | -2
CCN(CC)c1ccc(S(=O)(=O)N2CCOCC2)cc1NC(=O)Nc1ccccc1 | ? | 21µM* | 12% | -6% | ? | 13
Cc1ccc(NC(=O)C(C)c2ccc([N+](=O)[O-])cc2)cc1Cl (stereo unspecified) | ? | ? | ? | ? | -17% | -104*
SMILES | DT40 TDP1 CPT | DT40 TDP1 no CPT | HT1080NT lethal | HT1080 IDH1KD tx | ELG1 DNA repair | IL1B secr inh
CC1(C(=O)NS(=O)(=O)c2cccc(OC(F)F)c2)CCN1C(=O)C/C=C/c1ccccc1 (stereo unspecified) | -21% | -13% | -2% | -3% | nt | 20
COc1ccc(-c2nsc(NC(=O)c3oc4cc(C)c(C)cc4c3C)n2)cc1 | -6% | -12% | nt | nt | nt | nt
Cc1ccc2nc(-c3ccccn3)cc(C(=O)N3CCN(c4ncccn4)CC3)c2c1 | 21µM* | 13µM* | -6% | -14%[9.24 µM] | ? | 1
COc1ccc(/C=C/c2nc3ccccc3n2Cc2ccc(OC)c(OC)c2)cc1 | ? | ? | -27% | -17% | ? | -54*
Cc1c(C(=O)N(C)Cc2nccs2)sc2ncnc(NCC3CCCO3)c12 (stereo unspecified) | -20% | ? | nt | nt | nt | nt
COc1ccccc1Cn1cc(C(=O)c2ccc(C)cc2)c(=O)c2cc(F)cc(F)c21 | 3% | 4% | nt | nt | nt | nt
C=C1CC/C=C(\C)CC[C@@H]2[C@@H]1CC2(C)C | -8% | -6% | nt | nt | nt | nt
CC(=O)c1c(C)[nH]c(C(=O)OCC(=O)NCc2cccs2)c1C | ? | ? | -5% | -27% | ? | 39
C#Cc1cccc(C(=O)NCc2nc(-c3ccccc3NC(=O)C3CCCO3)oc2C)c1 (stereo unspecified) | 3%[9.04 µM] | -8% | nt | nt | nt | nt
COc1ccc(C2=C(C)C(N3CCN(c4ccc(OC)cc4)CC3)=NS2(=O)=O)cc1 | -4% | -6% | nt | nt | nt | nt
O=C(/C=C/c1ccc(Cl)cc1)N(c1ccccn1)C1CCCCC1 | ? | 21µM* | -17% | -12% | ? | -57*
